# From PubChem BioAssay
# Sampled rows, rich in hits. Any-hit rate of the full collection: about 1.4%.
# MmCpn inh = inhibitors of Methanococcus maripaludis chaperonin TRiC (MmCpn) | purified Mm-Cpn ATPase, ADP Transcreener TR-FRET | Potency, µM (series often up to 76.9 µM), inactives show at the highest dose activity, negative = inhibition, most hits filed as inhibitors | 330,000 tested, 0.031% active; further: potency means the concentration at half of the fitted maximal effect; on the % scale 0 is the no-effect control and ±100 the full control effect; nearly all actives have a fitted effect of over 80% in size
#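 TR-FRET (320 nm excitation; 590 and 665 nm emission) reports ADP made from 10 uM ATP by 25 nM enzyme; compounds were preincubated 10 min, reaction run 30 min, both at 37°C.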
# S-ASM inh = blocks human secretory acid sphingomyelinase; Potency, µM (titrated, usually from 57.5 µM), without a hit: at the top dose activity change, negative = inhibition, hits mostly inhibitors; P17405; placental ASM, HMU-PC fluorogenic substrate, 60 min; 340,000 tested, 0.006% active; further: potency means the concentration at half of the fitted maximal effect
# Target sequence (P17405 47-631 limits assumed): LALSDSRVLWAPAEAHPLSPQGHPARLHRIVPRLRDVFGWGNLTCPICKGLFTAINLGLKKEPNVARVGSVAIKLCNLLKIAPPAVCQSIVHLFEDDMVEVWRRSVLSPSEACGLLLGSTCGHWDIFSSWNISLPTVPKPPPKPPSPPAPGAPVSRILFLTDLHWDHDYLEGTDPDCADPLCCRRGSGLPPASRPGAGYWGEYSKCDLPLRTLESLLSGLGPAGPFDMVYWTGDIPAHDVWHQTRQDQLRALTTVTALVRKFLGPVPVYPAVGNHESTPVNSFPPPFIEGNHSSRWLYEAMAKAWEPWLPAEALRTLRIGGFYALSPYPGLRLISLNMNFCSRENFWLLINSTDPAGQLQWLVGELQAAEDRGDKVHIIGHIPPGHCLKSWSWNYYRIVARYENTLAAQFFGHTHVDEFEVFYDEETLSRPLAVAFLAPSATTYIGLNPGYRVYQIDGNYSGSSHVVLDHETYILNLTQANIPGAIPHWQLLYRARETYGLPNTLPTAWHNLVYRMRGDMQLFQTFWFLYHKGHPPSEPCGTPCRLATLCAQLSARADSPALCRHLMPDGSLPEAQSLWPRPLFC
#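 Human placenta-derived ASM enzyme was preincubated with compound for 10 minutes at room temperature, then given fluorogenic substrate HMU-PC0 (9 uM final) for 60 minutes at 37 °C; a pH 10 stop preceded fluorescence reading at Ex 386/Em 447 nm.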
# uPA surface inh = blocks generation of uPA at the cell surface; Potency, µM (series often up to 38.3 µM), without a hit: at the top dose activity change, negative = inhibition, hits mostly inhibitors; AID 540303; cell surface uPA generation assay, qHTS; 330,000 tested, 0.31% active; active means well fitted inhibition curve with a large enough effect; inconclusive means small, poorly fitted or top-dose-only effect; inactive means no such curve, though single readings can be large or run the other way; tested in mouse RAW 264.7 cells; further: potency means the concentration at half of the fitted maximal effect; on the % scale 0 is the no-effect control and ±100 the full control effect; nearly all actives have a fitted effect of over 55% in size
# p53 reactivation = restores transcriptional activity of mutant p53; 320,000 tested, 0.063% active; H1299 p53-A138V BP100-luciferase reporter, luminescence, 24 h; Potency, µM (series often up to 92.2 µM), inactives show top-dose activity change, positive = activation, hits mostly activators; AID 504706; further: potency means the concentration at half of the fitted maximal effect; % of control where 0% means no effect; nearly all actives have a fitted effect of over 45% in size
#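 p53-null H1299 cells stably carrying temperature-sensitive p53-A138V and a BP100-luciferase reporter were pinned with compounds (4-point, 1:5 series) and held 24 hrs at 37 deg C. Luminescence was read 10 min after detection reagent.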
# KCNH2 3.1 block = inhibitors of human KCNH2 3.1 potassium channel isoform; U2OS KCNH2 3.1, thallium flux FluxOr; stronger effect = lower value; 340,000 tested, 0.95% active; activity change, % (tested at about 1.8 µM);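 active means maximum activity change below -70%; inconclusive means maximum activity change from -70% to -50%; inactive means maximum activity change above -50%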;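 further: thallium influx rate constant from kinetic fluorescence after stimulation buffer; on the % scale 0 is the no-effect control and ±100 the full control effect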
#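 FluxOr-based Tl+ influx in U2OS cells transduced with KCNH2 3.1 virus; rate constants normalized to DMSO controls.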
# hERG WT inh = KCNH2 (human, wildtype) channel inhibition. AID 720551. 340,000 tested, 0.37% active. activity change, % at 1.84 µM. U2OS, BacMam KCNH2, thallium flux FluxOr; stronger effect = lower value. Q12809;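 active means maximum activity change below -70%; inconclusive means maximum activity change between -70% and -50%; inactive means maximum activity change above -50%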; further: on the % scale 0 is the no-effect control and ±100 the full control effect
#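 U2OS cells were transduced with wild-type KCNH2 virus (2.03 x 10^8 / mL) for 4 h at room temperature, then cultured overnight at 37 C. Thallium flux was read with FluxOr dye. Rate constants were normalized to DMSO controls.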
# * = called active by the depositor; i = inactive; ? = inconclusive; . = no result shown; [ ] = another dose, or the depositor's remark. Unless noted, the call rests on the fitted dose curve; in most records, active means well fitted curve in the direction sought with a large enough effect; inconclusive means small, poorly fitted or top-dose-only effect, or another doubt; inactive means no such curve, though single readings can be large; an effect the other way counts as inactive or inconclusive.
SMILES,MmCpn inh,S-ASM inh,uPA surface inh,p53 reactivation,KCNH2 3.1 block,hERG WT inh
Cn1c2c(c3ccccc31)CCN(CCCCN1CCN(c3ccccc3)CC1)C2=O,.,-3%,6%,.,-109*,-78*
Cc1ccc(-c2csc(N(CCCN(C)C)C(=O)c3ccco3)n2)cc1,3%,-2%,-6%,7%,-49,7
Cc1ccc(CN2CCN(CCCc3ccccc3)CC2CCO)cc1 (stereo not given),-3%,-1%,-5%,-3%,-75*,10
CCOC(=O)c1c(-c2ccc(C)cc2)csc1NC(=S)NC(=O)c1ccccc1,0%,-14%,3%,-3%,1,4
Cc1ccc(CNC(=O)CSc2nc(=O)n3ccc(C)cc3n2)cc1,.,.,.,.,18,1
CCOc1cccc(/C=N/NC(=O)c2cccnc2)c1O,-1%,0%,10µM*,.,6,-3
NC(=S)NNC(=O)Nc1cccc(Cl)c1,-1%,5%,4%,-8%,11,15
CCOC(=O)C1CCN(C(=O)c2ccccc2N(C)S(C)(=O)=O)CC1,0%,6%,.,1%,-91*,-26
N#C/C(=C\c1ccc(O)c(O)c1)C(=O)NCCCc1ccccc1,2%[15.4 µM],-7%,3.5µM*,6%,7,-4
c1ccc(-c2nnc(-c3ccccn3)nc2NC2CCCCC2)cc1,0%,0%,-4%,35µM*,12,6
CCCN(CCC)CC(O)COc1ccc2c(c1)OCO2 (stereo not given),0%,1%,1%,1%,-5,23
CCCCCC(=O)N1C[C@H](n2cc(-c3ccc(F)cc3)nn2)[C@@H](O)C[C@@H]1c1ccc(C)cc1,.,.,.,.,-8,0
CCCCCCCCNCCS(=O)(=O)NCc1ccc(OC)cc1,.,-6%,11%,.,-23,9
O=S(=O)(CCNCc1ccccc1)NC1CCCCC1,.,1%,-3%,.,11,-18
Cn1c2ccccc2c(=O)c2cc(C#CC3=CCCCC3)ccc21,-17%,i,6.3µM*,?,-1,-7
O=C(COC(=O)COc1cccc(Br)c1)Nc1c(Cl)cccc1Cl,0%,-1%,-8%,-5%,5,-189*
COc1ccc(OCC(=O)Nc2ccc(S(=O)(=O)Nc3cc(C)nc(C)n3)cc2)cc1,0%,7%,-4%,1%,5,-6
CNC[C@@H]1OCc2cnnn2CCCC(=O)N([C@H](C)CO)C[C@H]1C,.,.,.,.,2,-3
COC(=O)c1c(NC(=O)C2COc3ccccc3O2)sc2c1CCN(Cc1ccccc1)C2 (stereo not given),?,-10%,-2%,20%,-92*,3
COc1ccc(C2c3[nH]c4ccccc4c3CCN2Cc2cccn2-c2ncccn2)cc1C (stereo not given),-7%,17%,-2%,8%,-79*,?
COc1cc(C(=O)NCC(c2ccccc2)N(C)C)ccc1OCc1c(C)noc1C (stereo not given),2%,2%,7.9µM*,-3%,5,-6
CC(=O)Nc1cccc(NC(=O)Cc2nc(-c3ccccc3)sc2-c2ccc(C)cc2)c1,?,-15%,5%,23%,-9,-5
COc1ccc(NC(=O)c2cc(Cl)ccc2NC(=O)c2ccco2)c(OC)c1,2%,-5%,2%,0%,-70*,-82*
O=C(COC(=O)C1CCC(=O)N1)Nc1ccccc1OC(F)F (stereo not given),3%,10%,3%,-3%,9,-2
CC(=O)NC(c1cc(Cl)c2cccnc2c1O)C1CC1 (stereo not given),-1%,10%,4µM*,17%,.,.
Cc1ccc(C(=O)NCC(=O)OCC(=O)Nc2cc(S(=O)(=O)N3CCOCC3)ccc2Cl)s1,-2%,-1%,2%,-1%,8,4
